From PubChem BioAssay AID1159580 (chemical genetic matrix, 2015)
About 2,000 (36%) of roughly 5,500 compounds were called active. Not shown: some 18% with an inconclusive outcome. Rule as the data show it: active = normalized growth mostly below about 0.91 (no sharp cut-off); inconclusive = no clear call, values can overlap the other calls; inactive = mostly above about 0.92. Some of the results follow.

Assay: chemical genetic growth profiling, strain panel (AID 1159580);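 also: tested at 20 µM; growth read once vehicle control cultures reached saturation at 30 °C; 1 = growth at the plate median or of vehicle wells; lower values mean less growth of the strain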
Details: growth OD
[1] = S. cerevisiae deletion strains, locus YDL101C, strain DUN1, stronger effect = lower value
[2] = S. cerevisiae deletion strains, locus YHR030C, strain SLT2, stronger effect = lower value

Measured: normalized growth

CN(C(=O)N(C)c1ccc(Cl)cc1C(=O)c1ccccc1Cl)c1ccc(Cl)cc1C(=O)c1ccccc1Cl
active: S. cerevisiae deletion strains, locus YAR019C, strain CDC15, stronger effect = lower value 0.84 | S. cerevisiae deletion strains, locus YBL105C, strain PKC1, stronger effect = lower value 0.85 | S. cerevisiae deletion strains, locus YBR135W, strain CKS1, stronger effect = lower value 0.85 | S. cerevisiae deletion strains, locus YBR136W, strain MEC1, stronger effect = lower value 0.832 | S. cerevisiae deletion strains, locus YBR160W, strain CDC28, stronger effect = lower value 0.853 | S. cerevisiae deletion strains, locus YDL017W, strain CDC7, stronger effect = lower value 0.851 | S. cerevisiae deletion strains, locus YDL028C, strain MPS1, stronger effect = lower value 0.835 | [1] 0.847 | S. cerevisiae deletion strains, locus YDL108W, strain KIN28, stronger effect = lower value 0.831 | S. cerevisiae deletion strains, locus YDL132W, strain cdc53, stronger effect = lower value 0.853 | S. cerevisiae deletion strains, locus YDL214C, strain PRR2, stronger effect = lower value 0.471 | S. cerevisiae deletion strains, locus YDR052C, strain DBF4, stronger effect = lower value 0.855 | S. cerevisiae deletion strains, locus YDR054C, strain cdc34, stronger effect = lower value 0.805 | S. cerevisiae deletion strains, locus YDR226W, strain ADK1, stronger effect = lower value 0.86 | S. cerevisiae deletion strains, locus YDR477W, strain SNF1, stronger effect = lower value 0.467 | S. cerevisiae deletion strains, locus YER123W, strain YCK3, stronger effect = lower value 0.388 | S. cerevisiae deletion strains, locus YER133W, strain GLC7, stronger effect = lower value 0.447 | S. cerevisiae deletion strains, locus YFL009W, strain cdc4, stronger effect = lower value 0.848 | S. cerevisiae deletion strains, locus YFL029C, strain CAK1, stronger effect = lower value 0.828 | S. cerevisiae deletion strains, locus YFR003C, strain YPI1, stronger effect = lower value 0.85 | S. cerevisiae deletion strains, locus YFR019W, strain FAB1, stronger effect = lower value 0.577 | S. cerevisiae deletion strains, locus YFR028C, strain CDC14, stronger effect = lower value 0.841 | S. cerevisiae deletion strains, locus YGR040W, strain KSS1, stronger effect = lower value 0.462 | S. cerevisiae deletion strains, locus YGR052W, strain FMP48, stronger effect = lower value 0.46 | S. cerevisiae deletion strains, locus YGR092W, strain DBF2, stronger effect = lower value 0.242 | [2] 0.49 | S. cerevisiae deletion strains, locus YHR079C, strain IRE1, stronger effect = lower value 0.463 | S. cerevisiae deletion strains, locus YHR082C, strain KSP1, stronger effect = lower value 0.492 | S. cerevisiae deletion strains, locus YIL147C, strain SLN1, stronger effect = lower value 0.826 | S. cerevisiae deletion strains, locus YJL095W, strain BCK1, stronger effect = lower value 0.417 | S. cerevisiae deletion strains, locus YJL157C, strain FAR1, stronger effect = lower value 0.51 | S. cerevisiae deletion strains, locus YJR016C, strain ILV3, stronger effect = lower value 0.883 | S. cerevisiae deletion strains, locus YJR066W, strain TOR1 (second series), stronger effect = lower value 0.518 | S. cerevisiae deletion strains, locus YJR066W, strain TOR1, stronger effect = lower value 0.381 | S. cerevisiae deletion strains, locus YKL048C, strain ELM1, stronger effect = lower value 0.605 | S. cerevisiae deletion strains, locus YKL067W, strain YNK1, stronger effect = lower value 0.525 | S. cerevisiae deletion strains, locus YKL101W, strain HSL1, stronger effect = lower value 0.524 | S. cerevisiae deletion strains, locus YKL193C, strain SDS22, stronger effect = lower value 0.832 | S. cerevisiae deletion strains, locus YKL203C, strain TOR2, stronger effect = lower value 0.457 | S. cerevisiae deletion strains, locus YLR113W, strain HOG1, stronger effect = lower value 0.447 | S. cerevisiae deletion strains, locus YLR133W, strain CKI1, stronger effect = lower value 0.582 | S. cerevisiae deletion strains, locus YLR403W, strain SFP1, stronger effect = lower value 0.592 | S. cerevisiae deletion strains, locus YML070W, strain DAK1, stronger effect = lower value 0.446 | S. cerevisiae deletion strains, locus YMR001C, strain CDC5, stronger effect = lower value 0.838 | S. cerevisiae deletion strains, locus YMR205C, strain PFK2 (second series), stronger effect = lower value 0.549 | S. cerevisiae deletion strains, locus YMR277W, strain FCP1, stronger effect = lower value 0.825 | S. cerevisiae deletion strains, locus YNL006W, strain LST8, stronger effect = lower value 0.855 | S. cerevisiae deletion strains, locus YNL020C, strain ARK1, stronger effect = lower value 0.527 | S. cerevisiae deletion strains, locus YNL161W, strain CBK1, stronger effect = lower value 0.852 | S. cerevisiae deletion strains, locus YNL183C, strain NPR1, stronger effect = lower value 0.412 | S. cerevisiae deletion strains, locus YNL207W, strain RIO2, stronger effect = lower value 0.825 | S. cerevisiae deletion strains, locus YNL222W, strain SSU72, stronger effect = lower value 0.846 | S. cerevisiae deletion strains, locus YNL307C, strain MCK1 (second series), stronger effect = lower value 0.412 | S. cerevisiae deletion strains, locus YOL078W, strain AVO1, stronger effect = lower value 0.845 | S. cerevisiae deletion strains, locus YOL136C, strain PFK27, stronger effect = lower value 0.51 | S. cerevisiae deletion strains, locus YOR061W, strain CKA2, stronger effect = lower value 0.477 | S. cerevisiae deletion strains, locus YOR119C, strain RIO1, stronger effect = lower value 0.483 | S. cerevisiae deletion strains, locus YOR231W, strain MKK1, stronger effect = lower value 0.455 | S. cerevisiae deletion strains, locus YOR329C, strain SCD5, stronger effect = lower value 0.846 | S. cerevisiae deletion strains, locus YPL031C, strain PHO85, stronger effect = lower value 0.441 | S. cerevisiae deletion strains, locus YPL153C, strain RAD53, stronger effect = lower value 0.369 | S. cerevisiae deletion strains, locus YPL204W, strain HRR25, stronger effect = lower value 0.487 | S. cerevisiae deletion strains, locus YPL209C, strain IPL1, stronger effect = lower value 0.855 | S. cerevisiae deletion strains, locus YPL256C, strain CLN2, stronger effect = lower value 0.508 | S. cerevisiae deletion strains, locus YPR025C, strain CCL1, stronger effect = lower value 0.856 | S. cerevisiae deletion strains, locus YPR106W, strain ISR1, stronger effect = lower value 0.868 | S. cerevisiae deletion strains, strain NNK1, stronger effect = lower value 0.855 | S. cerevisiae deletion strains, strain TSCII, stronger effect = lower value 0.818
inactive: S. cerevisiae deletion strains, locus YHR205W, strain SCH9, stronger effect = lower value 0.716 | S. cerevisiae deletion strains, locus YJL128C, strain PBS2, stronger effect = lower value 0.867 | S. cerevisiae deletion strains, locus YPR111W, strain DBF20, stronger effect = lower value 0.874

COC(=O)c1ccc(Cl)cc1N(Cc1ccccc1)S(C)(=O)=O
inactive: S. cerevisiae deletion strains, locus YAL013W, strain DEP1, stronger effect = lower value 1.01 | S. cerevisiae deletion strains, locus YBR229C, strain ROT2, stronger effect = lower value 1.02 | [1] 0.998 | S. cerevisiae deletion strains, locus YDL134C, strain PPH21, stronger effect = lower value 1 | S. cerevisiae deletion strains, locus YDR150W, strain NUM1, stronger effect = lower value 0.934 | S. cerevisiae deletion strains, locus YEL061C, strain CIN8, stronger effect = lower value 1 | S. cerevisiae deletion strains, locus YGR078C, strain PAC10, stronger effect = lower value 0.992 | S. cerevisiae deletion strains, locus YGR229C, strain SMI1, stronger effect = lower value 0.999 | [2] 1.11 | S. cerevisiae deletion strains, locus YHR087W, strain rtc3, stronger effect = lower value 1 | S. cerevisiae deletion strains, locus YJL187C, strain SWE1, stronger effect = lower value 1 | S. cerevisiae deletion strains, locus YJR075W, strain HOC1, stronger effect = lower value 0.968 | S. cerevisiae deletion strains, locus YLR039C, strain RIC1, stronger effect = lower value 1.03 | S. cerevisiae deletion strains, locus YLR058C, strain SHM2 (second series), stronger effect = lower value 1.01 | S. cerevisiae deletion strains, locus YLR085C, strain ARP6, stronger effect = lower value 1.05 | S. cerevisiae deletion strains, locus YLR262C, strain YPT6, stronger effect = lower value 1 | S. cerevisiae deletion strains, locus YML094W, strain GIM5, stronger effect = lower value 1.02 | S. cerevisiae deletion strains, locus YMR219W, strain ESC1, stronger effect = lower value 1 | S. cerevisiae deletion strains, locus YMR263W, strain SAP30, stronger effect = lower value 0.929 | S. cerevisiae deletion strains, locus YNL128W, strain TEP1, stronger effect = lower value 1.02 | S. cerevisiae deletion strains, locus YNL153C, strain GIM3, stronger effect = lower value 1 | S. cerevisiae deletion strains, locus YNL298W, strain CLA4 (second series), stronger effect = lower value 1.04 | S. cerevisiae deletion strains, locus YNL322C, strain KRE1, stronger effect = lower value 0.985 | S. cerevisiae deletion strains, locus YNR030W, strain Alg12, stronger effect = lower value 1.02 | S. cerevisiae deletion strains, locus YOL006C, strain TOP1, stronger effect = lower value 1.14 | S. cerevisiae deletion strains, locus YPL055C, strain LGE1, stronger effect = lower value 0.923 | S. cerevisiae deletion strains, locus YPL241C, strain CIN2, stronger effect = lower value 1.03 | S. cerevisiae deletion strains, locus YPR135W, strain CTF4, stronger effect = lower value 1.17 | S. cerevisiae strains, strain wild type, stronger effect = lower value 1.03
